# mHTT CaM bind – disrupts binding of mutant huntingtin to calmodulin | 190,000 compounds, 3.6% hits | inhibition, % at 15 µM | AlphaScreen His-mHTT/GST-CaM binding, luminescence | P42858;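 note: 0% = both proteins with DMSO and 100% = one protein alone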
# Pf apPOL inh – Pf-apPOL DNA polymerase inhibition; Recombinant Pf-apPOL, molecular beacon fluorescence, 1.5 h; inhibition, % at 10 µM; 210,000 compounds, 0.25% hits
# Numbers without * were called inactive; x = no result shown. This excerpt belongs to a sample that is enriched for hits. Cut-off read from the data, not from the text of the source: active = inhibition above about 50%; inactive = the rest.
SMILES,mHTT CaM bind,Pf apPOL inh
COc1ccc(N2CCN(Cc3ccc(F)cc3)C(C)C2=O)c(OC)c1 (configuration not stated),17.4,-1.3
CCN(CCNC(=O)CN1C(=O)/C(=C/c2ccccc2F)Sc2ccccc21)c1ccccc1,17.0,0.9
Oc1ccc(-c2csc(Nc3ccccn3)n2)c(O)c1,96.0*,1.5
CNCCN1C(=O)C(C)SC1c1ccccc1C (configuration not stated),4.9,-1.5
Cc1ccc(N=C2NC(=O)C(CC(=O)Nc3ccccc3)S2)cc1 (configuration not stated),-4.0,-3.6
N=Nc1[nH]c(N)c2ccccc12,94.5*,-4.2
Cc1ccc(NC2(c3ccccc3)C(=O)c3ccccc3C2=O)cc1,46.4,-8.4
O=C(NCc1ccc(F)c(Cl)c1)C1CCN(c2cncnc2N2CCCC2)CC1,89.8*,1.9
Cc1nn(C)c(C)c1CNc1nc(C2CC2)nc2c1CCC2,-5.4,1.8
O=C1C(=Cc2ccc(Sc3ccccc3)o2)C(=O)c2ccccc21,37.0,-0.3
Cc1cccc(CNC(=O)c2nn(C)c3c2CN(C(=O)c2cccc(Cl)c2)CC3)c1,76.0*,-9.0
CC(C)CC(=O)NCC#CCOc1ccc2c(c1)OCO2,4.0,-8.0
CC1CCC(NC(=O)C2c3ccccc3C(=O)N2Cc2ccc(F)cc2)CC1 (configuration not stated),52.0*,-5.7
COc1cccc2cc(C(N)=O)c(=O)oc12,1.0,0.3
CNC(=O)N1CCCC(c2cccc(C(=O)NCc3ccc(C)cc3)c2)C1 (configuration not stated),-0.1,-4.7
Oc1ccccc1C=Nc1cccc(N=Cc2ccccc2O)c1,71.0*,-3.1
O=S(=O)(Nc1ccc(N2CCOCC2)cc1)c1ccc(Cl)cc1,7.2,-2.2
O=[N+]([O-])c1cccc(C2=Nc3ccccc3N=C(c3ccccc3O)C2)c1,3.0,4.4
COC(=O)NCC1(O)CCOc2ccccc21 (configuration not stated),-1.5,-5.3
CCc1ccc(C(c2ccc(CC)o2)c2cc3c(cc2[N+](=O)[O-])OCO3)o1,84.0*,-7.6
O=C(Cc1ccc([N+](=O)[O-])cc1)Nc1ccc(Nc2ccccc2)cc1,31.4,-5.7
COc1ccc(S(=O)(=O)N=C2C=C(Br)C(=O)C(Br)=C2)cc1,46.0,-0.7
CC(=O)N1c2c(cc(Br)cc2S(=O)(=O)N2CCc3ccccc32)CC1C (configuration not stated),20.0,1.4
COc1ccc(O)c(C2Oc3ccccc3C3CC(c4cccs4)=NN32)c1 (configuration not stated),49.0,2.6
COc1ccc(C(=O)Nc2nnc(C3CC(=O)N(c4ccccc4)C3)o2)cc1OC (configuration not stated),61.3*,-1.7
SMILES,mHTT CaM bind,Pf apPOL inh
CCN(CC)CCCNC(=O)CC1CCN(C(=O)c2ccc(C)cc2)CC1,5.8,-2.2
Cc1cccc(C(=O)Nc2nnc3ccccn23)c1,21.7,-6.9
Cc1ccc(-n2[nH]c(C)c(C=Nc3cc(Cl)ccc3O)c2=O)cc1,9.0,-5.0
Cc1nc(S(=O)(=O)N2CCC(Nc3cccnc3)C2)cn1C (configuration not stated),-4.2,-3.8
COc1ccc(-n2ncc3c2CC(c2ccc(F)cc2)CC3=O)cc1 (configuration not stated),22.5,-2.8
Cc1cccn2c(=O)c3cc(C(=O)NC(C)c4ccccc4)c(=N)n(C4CCCCC4)c3nc12 (configuration not stated),54.0*,-0.1
COc1ccc(/C=C/C(=O)NCC2(c3ccc(OC)c(OC)c3)CCOCC2)cc1OC,12.0,9.0
Cc1ccc(C(=O)N2CCC(CCNC(=O)c3cccc(Cl)c3)CC2)cc1,14.9,-10.1
CCCCOC(=O)C1C2C=CC3(CN(c4cccc(C)c4)C(=O)C13)O2 (configuration not stated),-8.2,1.3
Cc1ccccc1Cn1cc(NC(=O)c2noc3c2CCCC3)cn1,7.8,-4.9
Cc1nccn1CC(O)Cn1c2ccc(Cl)cc2c2cc(Cl)ccc21 (configuration not stated),99.6*,3.2
COc1ccc(CN2CCc3nc(N4CCN(c5ncccn5)CC4)ncc3C2)c(OC)c1,100.2*,-1.4
Cc1ccc(-n2[nH]c(=O)c(C=c3c(C)c(C#N)c4nc5ccccc5n4c3=O)c2O)cc1Cl,51.0*,3.3
COc1cccc(C2N(c3ccccn3)C(=O)C3CCCN32)c1OC (configuration not stated),-3.1,-1.8
COc1ccc(OC)c(C2N(c3ccc(Cl)cc3)C(=O)C3CCCN32)c1 (configuration not stated),73.0*,-1.0
COc1ccc(Cl)cc1/C=C1\C(=O)Nc2ccc(Br)cc21,13.0,-6.4
COc1cc(/C=C2/NC(=O)N(Cc3ccc(Cl)cc3)C2=O)cc(Br)c1O,39.0,0.5
O=C(Nc1c(C(=O)Nc2ccccc2)cnn1-c1ccccc1)c1ccccc1,11.4,3.3
O=C(CC1CCN(C(=O)C2CCCCC2)CC1)NCc1ccc(Cl)cc1,-1.6,-4.4
COc1ccc(C2CC(=O)Nc3n[nH]c(-c4ccccc4)c32)cc1 (configuration not stated),-0.8,-2.2
Cc1ccc(C)c(S(=O)(=O)N=C2C=CC(=O)c3ccccc32)c1,96.0*,-2.7
Cc1ccc(C2CC(C(F)(F)F)n3nc(C(=O)NC4CCCCC4)cc3N2)cc1 (configuration not stated),-7.0,-4.4
O=C(Nc1nc2n(n1)C(c1ccccc1)C=C(c1ccc(Cl)cc1)N2)c1ccco1 (configuration not stated),49.0,0.5
CCOc1ccc(-c2c(C#N)c(N)nc(SCC(=O)c3ccc(O)c(O)c3)c2C#N)cc1,69.0*,-8.0
O=C(Nc1nnc(SCC(=O)N2CCCc3ccccc32)s1)c1cccs1,-18.8,0.7
SMILES,mHTT CaM bind,Pf apPOL inh
COc1ccc(C)cc1S(=O)(=O)n1nc(C)cc1C,-21.4,-3.1
Cc1csc(-c2ccc(N3CCN(C(=O)c4ccc(F)cc4)CC3)nc2)n1,5.4,3.8
CC1CCCCN1c1nc(-c2ccccc2O)nc2ccccc12 (configuration not stated),-7.7,3.2
Cc1ccc(-c2csc3c(=O)n(CC(=O)Nc4cc(C)cc(C)c4)cnc23)cc1,-9.4,-3.5
COc1ccc(OC)c(CN2CCc3nc(Nc4ccc(F)cc4)ncc3C2)c1,61.2*,-2.0
CCC(=O)NCc1nc2c(n1CC)CN(C(=O)c1ccccc1Br)CC2,2.2,-4.4
CC(=O)N(CN1C(=O)c2ccc([N+](=O)[O-])cc2C1=O)c1ccc(Oc2ccc(Cl)cc2)cc1,3.0,91.7*
COc1ccc(CNC(=O)C2CC(=O)N(CCc3c[nH]c4ccc(Cl)cc34)C2)cc1 (configuration not stated),73.6*,-0.4
Cn1cc(C(=O)N2CCN(C(c3ccccc3)c3ccccc3)CC2)nn1,-3.2,-3.7
O=[N+]([O-])c1ccc2nc(/C=C/c3ccco3)[nH]c2c1,59.0*,-0.2
CCOCCCNC(=O)CN1C(=O)/C(=C/c2ccccc2C)Sc2ccccc21,15.0,73.6*
COc1cccc2cc(-c3nc4ccccc4[nH]3)c(=Nc3ccc(C(N)=O)cc3)oc12,-1.0,-0.3
CC(C)Oc1ccc(C(=O)Nc2cc(-c3nc4ncccc4o3)ccc2Cl)cc1,6.0,-7.3
CN1C(=O)C2(c3ccccc31)C(C(=O)Nc1ccc(F)cc1)CC1CCCN12 (configuration not stated),1.9,-2.8
O=C(NC(Nc1ccc(Br)cc1)C(Cl)(Cl)Cl)c1ccc(F)cc1 (configuration not stated),87.0*,-3.1
O=[N+]([O-])c1ccc(N2CCN(CCO)CC2)c2ncccc12,5.0,-1.4
Cc1ccccc1CC(=O)Nc1nnc(C2CC(=O)N(c3ccc(Cl)cc3)C2)o1 (configuration not stated),87.8*,-3.9

# Assay outcomes as filed in PubChem.
